Among all 13,000 compounds or so, about 3,200 (25%) showed an effect of 50% or more. The list shows a part of the results.
What follows are compounds tested on P. falciparum stage V gametocytes. Conditions: 48 h, 5 µM; inhibitor.
Parameters: BacTiter-Glo ATP luminescence viability of purified stage V gametocytes in 384-well plates, per cent inhibition versus DMSO
In the case of `Cc1ccc(C(C)C)c(Oc2ccc3nc(N)nc(N)c3c2)c1` [TCMDC-135559], the “% Inhibition” value is reported as -10.97%.
`CCN(CC)/C(=N/C(=N)Nc1ccc(Br)cc1)NCCCCCCN/C(=N\C(=N)Nc1ccc(Br)cc1)N(CC)CC` [TCMDC-131814] was tested, and the “% Inhibition” value was 118.9%.
For `COc1cc2nc(NCCN3CCOCC3)n3nc(-c4ccccc4)nc3c2cc1OC` [TCMDC-124407], the “% Inhibition” value was -12.35%.
With `COc1ccc2c(c1CCNCCCCNCCc1c(OC)ccc3c1CCCC3)CCCC2` [TCMDC-137324] the “% Inhibition” value was 111.7%.
`N=c1n(CCN2CCCC2)c2ccccc2n1CC(O)c1ccc(Cl)c(Cl)c1` (stereo not drawn) [TCMDC-124063] was tested, and the “% Inhibition” value was 70.46%.
With `CC(CN(C)C)C(=O)Nc1cccc(-c2ccc(-c3nc4ccc(C(F)(F)F)cc4[nH]3)cc2)c1` (stereo not drawn) [TCMDC-137112] the “% Inhibition” value was -57.5%.
In the case of `CC(C)(CN)c1nc(-c2ccc(Cl)c(O)c2)c(-c2ccnc(N)n2)[nH]1` [TCMDC-141019], the “% Inhibition” value is reported as -19.39%.
For `Cc1cc(N[C@@H](CC(C)C)C(=O)NCc2cccc(F)c2)nc(NCCc2ccccc2)n1` [TCMDC-134870], the “% Inhibition” value was 54.62%.
`Cc1cc2cc(/C=C/C(=O)NC3CCC(CCN4CCc5ccc(C#N)cc5CC4)CC3)ccc2[nH]1` (stereo not drawn) [TCMDC-139673] was tested, and the “% Inhibition” value was -19.51%.
With `CCCc1cc(C(=O)N[C@@H](Cc2ccccc2)[C@H](O)CNC(C)(C)c2cccc(OC)c2)c(F)c(N2CCCC2=O)c1` [TCMDC-135396] the “% Inhibition” value was 48.39%.
With `O=C(/C=C/c1ccc(Cl)c(Cl)c1)NCCCCCN1CCC(NC(=O)c2cccc(Cl)c2)CC1` [TCMDC-135868] the “% Inhibition” value was 49.83%.
In the case of `Cc1cccc2nc(-c3cccc(-c4ccc(CNCc5ccc(S(C)(=O)=O)cc5)cc4)c3)[nH]c12.O=C(O)C(F)(F)F` [TCMDC-132898], the “% Inhibition” value is reported as -16.63%.
In the case of `COc1cccc(-c2nc(Nc3ccncc3)c3ncn(C)c3n2)c1` [TCMDC-141275], the “% Inhibition” value is reported as 49.52%.
With `OC(COc1ccccc1-c1nc2ccccc2o1)CN1CCCN(CCc2ccccc2)CC1` (stereo not drawn) [TCMDC-141430] the “% Inhibition” value was 28.2%.
`O=C1C2=C(Nc3ccccc3SC2c2ccccc2)c2ccccc21` (stereo not drawn) [TCMDC-123496] was tested, and the “% Inhibition” value was 22.47%.
With `Cn1cncc1C(=O)Nc1ccc(-c2ccc(-c3nc4ccc(C(F)(F)F)cc4[nH]3)cc2)cc1` [TCMDC-137065] the “% Inhibition” value was -63.66%.
In the case of `O=C(C=Cc1ccc(Cl)c(Cl)c1)NCCCCCN1CCCC(CCCNS(=O)(=O)c2cccc(C(F)(F)F)c2)C1` (stereo not drawn) [TCMDC-139593], the “% Inhibition” value is reported as 101.3%.
`CCOc1ccc(-c2nonc2NC(=O)c2ccc(F)cc2)cc1OCC` [TCMDC-125209] was tested, and the “% Inhibition” value was 63.55%.
`COc1ccc2nc(-c3ccccc3)cc(NN=Cc3ccc([N+](=O)[O-])cc3)c2c1` [TCMDC-142045] was tested, and the “% Inhibition” value was 15.04%.
For `O=C(/C=C/c1ccc(Cl)c(Cl)c1)NCCCCN1CCCN(C(=O)Nc2ccc(F)c(Cl)c2)CC1` [TCMDC-135931], the “% Inhibition” value was -30.88%.
For `CCOC(=O)c1c(CCc2ccc(C(F)(F)F)cc2)nc2c(c1-c1ccc(C(=O)N[C@@H](C)c3ccncc3)cc1)C(=O)N1CCC[C@@H]21` [TCMDC-138612], the “% Inhibition” value was 6.02%.
`CCCCCn1c(Sc2ccc(C#N)c([N+](=O)[O-])c2)nnc1-c1ccc(Cl)cc1` [TCMDC-135598] was tested, and the “% Inhibition” value was 19.94%.
For `CCN(CCCN1CCCCC1)c1cc(C)nc(Nc2ccc(Br)cc2F)n1` [TCMDC-132428], the “% Inhibition” value was 4.971%.
In the case of `O=C(NC1CCCc2ccccc21)C1CCCN(C(=O)c2ccc(O)c(-c3ccc(Cl)c(Cl)c3)c2)C1` (stereo not drawn) [TCMDC-140890], the “% Inhibition” value is reported as 19.76%.

— paper PMC4552634, “A New Set of Chemical Starting Points with Plasmodium falciparum Transmission-Blocking Potential for Antimalarial Drug Discovery” (PLoS ONE, 2015)
